# Results published in the supplement of paper PMC3334620.
# The full ranking holds about 33,000 sequences; the median of “E-score (-0.5 to 0.5)” is about -0.032, and the highest 2% start at about 0.36. Many of the other results were omitted from the sample, so the highest values are more common in it than they were.
# Molecular target: T1, Sko1 (UniProt Q02100)
# T1 sequence: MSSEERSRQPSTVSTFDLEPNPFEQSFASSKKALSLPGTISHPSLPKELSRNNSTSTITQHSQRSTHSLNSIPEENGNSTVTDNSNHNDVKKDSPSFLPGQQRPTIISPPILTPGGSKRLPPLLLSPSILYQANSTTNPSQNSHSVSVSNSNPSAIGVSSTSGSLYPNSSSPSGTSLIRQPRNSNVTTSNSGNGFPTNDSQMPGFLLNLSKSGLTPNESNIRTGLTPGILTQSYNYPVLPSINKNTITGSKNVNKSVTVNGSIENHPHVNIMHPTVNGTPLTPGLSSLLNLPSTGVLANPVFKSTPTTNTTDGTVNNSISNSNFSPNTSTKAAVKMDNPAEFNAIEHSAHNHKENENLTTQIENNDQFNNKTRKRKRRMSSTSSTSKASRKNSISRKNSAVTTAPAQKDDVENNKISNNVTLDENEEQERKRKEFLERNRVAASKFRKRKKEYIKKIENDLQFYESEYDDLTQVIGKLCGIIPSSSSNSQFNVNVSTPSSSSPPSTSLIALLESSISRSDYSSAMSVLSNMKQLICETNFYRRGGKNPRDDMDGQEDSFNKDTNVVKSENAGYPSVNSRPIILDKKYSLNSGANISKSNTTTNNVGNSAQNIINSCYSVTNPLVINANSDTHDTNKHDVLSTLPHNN
# Experiment: PBM E-score (8-mer binding enrichment) (E-score (-0.5 to 0.5)); higher = stronger / more preferred TF binding
# Conditions: protein concentration: 200 nM; construct: GST-full length
# Summary of the method: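 Yeast transcription factors carrying a GST tag, as full-length proteins or DNA-binding domains, were produced by PURExpress in vitro transcription/translation. About 100-200 nM protein was applied to universal all-10-mer Agilent arrays, double-stranded by primer extension on fresh or once-stripped slides. Bound protein was detected with fluorescent anti-GST, and scans were normalised with masliner. The Universal PBM Analysis Suite gave each ungapped eight-base word, pooled with its reverse complement, an E-score, a modified Wilcoxon-Mann-Whitney statistic.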
row,Sequence,PBM E-score
1,CACCTGTC,-0.232
2,AATACGCC,0.198
3,ACACGTAG,0.433
4,AAGCATAG,-0.128
5,CGTGTGGC,0.152
6,CCCACGCA,0.109
7,CATTACGG,0.292
8,ACACGTCT,0.292
9,CCCGTCAG,-0.214
10,CAACGTCC,-0.0395
11,ATCACGCG,0.254
12,AGAGGGTA,-0.035
13,ACGCAGCC,0.0962
14,ACTCTCTC,-0.281
15,ACGTCGTA,0.399
16,CTGCGTCA,0.435
17,AGTTGCAA,0.219
18,ACTAACAG,0.0358
19,GAGGTTCC,-0.182
20,GAGCTACC,-0.212
21,AACGTTCT,0.167
22,CCTATGCC,-0.3
23,ACGCAGAC,0.0967
24,GAAAGTGC,-0.11
25,TAGAGCCA,-0.278

row,Sequence,PBM E-score
1,TACGTTGA,0.38
2,ATCGTACG,0.282
3,ACGTCGAT,0.432
4,CTACGTGA,0.404
5,GCGATTAC,0.144
6,AGTCAATC,0.017
7,CTCACGAA,0.138
8,ACGCAATC,0.411
9,AAAACGTA,0.449
10,AGTACGAG,0.00509
11,AAATGACC,0.0951
12,CGTTCAAC,0.112
13,GGCCCAAC,-0.146
14,AGCTAACA,-0.0839
15,TAACATCA,0.367
16,TAGAGAGA,-0.0704
17,GAGTAAGA,0.0882
18,AAATCCCC,-0.238
19,CCGTCACG,0.152
20,CAGACGCA,0.055
21,ACGCGTCA,0.436
22,GTTCGTCA,0.367
23,ACGTGCAC,0.355
24,CCCCGTAA,0.0319
25,ACGTAAGT,0.465

row,Sequence,PBM E-score
1,TAATATTA,0.362
2,GAAACCCC,-0.221
3,AAACGTAC,0.37
4,CACGTCGC,0.235
5,CGTACGCC,0.218
6,ATTGCGCC,-0.0972
7,GGTCACTA,0.0129
8,ACAGGTTC,-0.291
9,AATGCCCT,-0.205
10,GCTCGTGA,-0.116
11,CCCGTAGC,-0.291
12,GCGATGAA,-0.0296
13,ACGTGGCT,0.321
14,ACGCTCAA,0.0466
15,CACGCCGG,-0.211
16,AAGTAACG,0.0665
17,ACCTATAT,0.257
18,TATCGCCA,0.0834
19,TCACGTAA,0.472
20,AGAGTTCC,-0.269
21,ACCGTACA,0.0593
22,AACCCACC,-0.0866
23,AACGTAAA,0.425
24,AATTGGGT,0.12
25,AGCTCTTA,0.0315

row,Sequence,PBM E-score
1,AATGCCTA,-0.0242
2,AGCGTAAT,0.366
3,ATGGCAGG,-0.281
4,TACTGAAA,0.219
5,AAGGTCGA,-0.0566
6,CTCATGAC,0.285
7,CGTGGTTC,0.0129
8,ACGTGCGG,0.308
9,CAGACCGC,-0.156
10,AGTCATAA,0.0121
11,CATTTAAA,0.178
12,TCCGTCGA,-0.0164
13,CAACAGTA,-0.0581
14,ATGACGCG,0.476
15,CCCCGTAG,-0.2
16,CCTCATCC,-0.292
17,TAACGTAA,0.457
18,AACGTAGT,0.414
19,ATGTATAC,0.247
20,CTAGCTAC,-0.105
21,ACACGCAC,0.158
22,AACGTACT,0.37
23,GCCGTACC,-0.175
24,TATACGAA,0.301
25,CTAATGGA,-0.158

row,Sequence,PBM E-score
1,CGTAACTA,0.381
2,ATACGCGC,0.188
3,AAGCACGG,-0.00706
4,CCGTGTAA,-0.0449
5,CGTCAGGC,0.272
6,AGTCACGC,0.167
7,CAGGGAAG,-0.212
8,CAGCGAGG,-0.233
9,CGCTCTTA,0.112
10,CAGGGAGG,-0.23
11,ACCACAAA,0.0563
12,CGCGTACA,0.209
13,GCACCCGC,-0.0958
14,ACGTACCC,0.435
15,GGGACAAA,-0.0851
16,CGCCACAG,-0.198
17,ACACGTCC,0.214
18,AATTACCC,0.0055
19,CAGGCAGC,-0.349
20,ACGTTTTG,0.393
21,GCGTAGCC,0.00349
22,AACGTGCA,0.191
23,ACCTAACA,0.056
24,ACGTACAT,0.449
25,GCGGGTAC,-0.0713

row,Sequence,PBM E-score
1,GTTACGTA,0.483
2,ATGAGCGA,0.102
3,CACGTCTC,0.134
4,CTACGGAA,0.157
5,GTAGTTGA,0.173
6,GCGCAATA,0.0795
7,TCAGCCGA,-0.104
8,GGTAACGA,0.0123
9,GCGTTGTA,0.057
10,AACCGTTG,-0.00171
11,GAAATGGC,0.00268
12,GGTAATCA,0.0412
13,CTACATTA,0.00265
14,TTACGAAA,0.396
15,AAACAGCC,-0.17
16,GCAAGGCA,0.0267
17,CGACGTAG,0.368
18,CCGTCGTA,0.11
19,GCTTACGA,0.238
20,AGTAATGA,0.247
21,GCGTGTGA,0.107
22,CGTTTACA,0.138
23,GAAAAGGA,-0.0667
24,CACTCCTC,-0.168
25,CCGTAGAA,-0.14

row,Sequence,PBM E-score
1,AGTCCGTA,-0.218
2,GGCGCCAA,-0.179
3,ATGTCGTC,0.365
4,AGGGCCAG,-0.407
5,GTTGCGTA,0.422
6,CGTCACAA,0.388
7,CAGACCAC,-0.0177
8,ATGTCACA,0.324
9,TAGGCTCA,-0.19
10,CATCGCCG,-0.137
11,ATCACCAA,0.0298
12,CGCCCCAC,-0.0143
13,ACTGGTAT,-0.17
14,AATCCTGG,-0.199
15,GTTCGTGA,-0.0757
16,TCGGCTCA,-0.111
17,ACCCGTAC,-0.107
18,AATGCGTA,0.39
19,ACTACGAG,0.162
20,ATCATGAC,0.407
21,AACGCATA,0.219
22,TACGCGTA,0.387
